SMILES strings stand for the structures. Results filed as inconclusive are left out. A number with no mark means an inactive call. Active and inactive are the calls of the source. The call rests on the fitted dose curve; in most records, active means well fitted cell-killing curve with a large enough effect in the repeat runs; inconclusive means weak or mixed curves; inactive means no such curve, though single readings can be large or run the other way.
On the % scale 0 is the no-effect control and ±100 the full control effect.

A short description of this test: qHTS assay to identify small molecule agonists of the peroxisome proliferator-activated receptor delta (PPARd) signaling pathway - cell viability counter screen (AID 743211). Further: nearly all actives have a fitted effect of over 55% in size. To be noted: PPARd-bla HEK293H viability, CellTiter-Glo luminescence, 17 h; series mostly up to 62.6 µM; activity change, negative = cytotoxicity: at the top concentration. An excerpt: U.S. Tox21 Program National Center for Advancing Translational Sciences [NCATS] NIH Chemical Genomics Center [NCGC] U.S. Environmental Protection Agency [EPA] National Institutes of Environmental Health Sciences [NIEHS] National Toxicology Program [NTP] U.S. Food and Drug Administration [FDA] Tox21 Assay Overview: The peroxisome proliferator-activated receptors (PPARs) are lipid-activated transcription factors of the nuclear receptor superfamily with three distinct subtypes namely PPAR alpha, PPAR delta (PPARd) and PPAR gamma. All these subtypes heterodimerizes with Retinoid X receptor (RXR) and have different physiological functions. […] To identify the compounds that activate PPAR-delta signaling, GeneBLAzer PPAR delta UAS-bla HEK293H cell line (Invitrogen, Carlsbad, CA, USA) containing a beta-lactamase reporter gene under the control of an Upstream Activator Sequence (UAS) was used to screen the Tox21 compound library. The cytotoxicity of the Tox21 compound library against the PPARd-bla cell line was tested in parallel by measuring the cell viability using CellTiter-Glo assay (Promega, Madison, WI) in the same wells.
Tox21 Assay Protocol Summary: PPARd-bla cells were dispensed at 3000 cells/6uL/well in 1536-well black wall/clear bottom plates using a Multidrop Combi (Thermo Fisher Scientific, Waltham, MA) dispenser. After the assay plates were incubated at 37 C and 5% CO2 for 5 h, 23 nL of compounds dissolved in DMSO, positive controls or DMSO only was transferred to the assay plate by a Pintool station (Kalypsys, San Diego, CA). The assay plates were incubated at 37C for 17 h. After 1 uL of LiveBLAzerTM B/G FRET substrate was added using a Bioraptr Flying Reagent Dispenser (FRD) workstation (Beckman Coulter, Indianapolis, IN, USA), the plates were incubated at room temperature for 2 h, and fluorescence intensity was measured by an Envision plate reader (PerkinElmer, Shelton, CT). For cell viability readout that measures cytotoxicity, 3 ul/well of CellTiter-Glo reagent was added into the assay plates using a Bioraptr FRD. After 30 min incubation at room temperature, the luminescence intensity in the plates was measured using a ViewLux plate reader (PerkinElmer).
(Quantitative high-throughput screening tests each substance at several concentrations.)
For `Oc1cccc(Cl)c1`, the “activity change, negative = cytotoxicity” value is -9.42%.

In the case of `CC(C)(C)OOC(C)(C)CCC(C)(C)OOC(C)(C)C`, the “activity change, negative = cytotoxicity” value is -1.46%.

Regarding `Cc1ccc2c(C)cccc2c1`, the “activity change, negative = cytotoxicity” value was 6.16%.

`COC(=O)Cc1ccccc1`: the “activity change, negative = cytotoxicity” value was 0.399%.

As to `O=C(O)c1ccc(=O)[nH]c1`, the “activity change, negative = cytotoxicity” value is -1.67%.

Take `C=CC(C)(CCC=C(C)C)OC(=O)c1ccccc1N` (stereo not given): the “activity change, negative = cytotoxicity” value was 11.4% [at 81.1 µM].

Take `CCCCCCCCP(=O)(O)O`: the “activity change, negative = cytotoxicity” value was -1.09%.

With `CCCCCCCCCCCCN=C(N)N`, the activity change, negative = cytotoxicity is -26.8% [at 2.7 µM].

For `CCOP(=O)(O)C(N)=O`, the “activity change, negative = cytotoxicity” value is -0.253%.

In the case of `NC(=S)c1c(Cl)cccc1Cl`, the “activity change, negative = cytotoxicity” value is 0.175%.

`COc1ccccc1N1CCNCC1`: the “activity change, negative = cytotoxicity” value was 4.9%.

With `COC(=O)C1(O)c2ccccc2-c2ccccc21`, the “activity change, negative = cytotoxicity” value is 0.329%.

As to `Cc1cccc(C)c1NC1=NCCCS1`, the “activity change, negative = cytotoxicity” value is -4.88%.

On to `C[C@H]1O[C@H](OC2[C@@H](O)[C@@H](O)C(O)[C@H](O)[C@H]2O)[C@@H](N)C[C@@H]1N=C(N)C(=O)O` (stereo not given in full), for which the “activity change, negative = cytotoxicity” value is 0.932%.

For `C[N+](C)(C)CCOC(=O)C(O)(c1ccccc1)c1ccccc1`, the “activity change, negative = cytotoxicity” value is 0.913%.

As to `CCCN(CCOc1c(Cl)cc(Cl)cc1Cl)C(=O)n1ccnc1`, the “activity change, negative = cytotoxicity” value is -18.8%.

As for `C[Si](Cn1cncn1)(c1ccc(F)cc1)c1ccc(F)cc1`, the “activity change, negative = cytotoxicity” value is -9.39% [at 81.1 µM].

Consider `ClCc1ccccc1Cl`, for which the “activity change, negative = cytotoxicity” value is -0.332% [at 81.1 µM].

As to `COC1=CC(=O)O[C@@H](/C=C/c2ccc3c(c2)OCO3)C1`, the “activity change, negative = cytotoxicity” value was -3.48%.

Take `CCCC[N+]1(C)[C@@H]2CC(OC(=O)[C@H](CO)c3ccccc3)C[C@H]1[C@@H]1O[C@@H]12` (stereo not given in full): the “activity change, negative = cytotoxicity” value is -0.492%.

For the molecule `CC[N+]1(C)CCCC(OC(=O)C(O)(c2ccccc2)c2ccccc2)C1` (stereo not given), the “activity change, negative = cytotoxicity” value was 2.64%.

Take `C=CCc1ccccc1O`: the “activity change, negative = cytotoxicity” value was 8.17%.

As to `CCOC(=O)c1cn2nc(OP(=S)(OCC)OCC)cc2nc1C`, the “activity change, negative = cytotoxicity” value is 0.816%.

As to `N#CC(C#N)=C(C#N)C#N`, the “activity change, negative = cytotoxicity” value was -7.86% [at 81.1 µM].

For `OCC1CO1` (stereo not given), the Potency result was “inactive”.

For the molecule `CCc1cnc(C2=NC(C)(C(C)C)C(=O)N2)c(C(=O)O)c1` (stereo not given), the Potency result is “inactive”.

As to `C[C@@H]1C[C@@H]([C@H](O)CC2CC(=O)NC(=O)C2)C(=O)[C@@H](C)C1`, the “activity change, negative = cytotoxicity” value is 5.75%.

As for `C=C(Cl)Cl`, the “activity change, negative = cytotoxicity” value is 3.9% [at 81.1 µM].

Regarding `Cc1ccc(N)c(C)c1`, the Potency result is “inactive”.

With `Nc1c(Br)cc(Br)c2c1C(=O)c1ccccc1C2=O`, the “activity change, negative = cytotoxicity” value was 14% [at 29.1 µM].

With `O=C(Cc1ccccc1)OCCc1ccccc1`, the “activity change, negative = cytotoxicity” value is 2.36%.

`CCC(=O)O[C@@H]1C=C2CCC3C(CCC4(C)C3CC[C@@H]4OC(=O)CC)C2CC1` (stereo not given in full): the “activity change, negative = cytotoxicity” value was 3.7%.

For `CC(C)c1ccc(NC(=O)N(C)C)cc1`, the “activity change, negative = cytotoxicity” value was 11.1%.

In the case of `CC[N+]1(CCOC(=O)C(O)(c2ccccc2)c2ccccc2)CCCCC1`, the “activity change, negative = cytotoxicity” value is -4.07%.

For `CC1(C)CC(=O)CC(C)(C)N1[O]`, the “activity change, negative = cytotoxicity” value is 2.58%.

Take `C#CC(O)(C=CCl)CC` (stereo not given): the “activity change, negative = cytotoxicity” value is 3.03%.

For `CN1C[C@H](C(=O)N[C@]2(C)O[C@@]3(O)[C@@H]4CCCN4C(=O)[C@H](Cc4ccccc4)N3C2=O)C=C2c3cccc4[nH]cc(c34)C[C@H]21`, the Potency entry is “inactive”.

Turning to `NP(N)(=O)NC(=O)c1ccc(F)cc1`, the “activity change, negative = cytotoxicity” value was -0.811%.

On to `CCCC(C)(COC(N)=O)COC(=O)NC(C)C` (stereo not given), for which the Potency entry was “inactive”.

Regarding `CN1CC[C@]23c4c5ccc(O)c4O[C@H]2[C@@H](O)CC[C@H]3[C@H]1C5`, the “activity change, negative = cytotoxicity” value was 3.01% [at 81.1 µM].

These data come from PubChem BioAssay (Tox21).
